# PubChem BioAssay (NCATS)
# Results filed as inconclusive are left out. A call without a number means that no potency is given here. Values without a mark were called inactive. Active and inactive are the calls of the source. Calls follow the shape of the dose curve; as a rule, active = well fitted curve in the direction sought with a large enough effect; inconclusive = small, poorly fitted or top-dose-only effect, or another doubt; inactive = no such curve, though single readings can be large; an effect the other way counts as inactive or inconclusive.
# Columns and labels:
# [1] = tested on: CRL-7250; assay: Cytotoxic Profiling of Annotated Libraries Using Quantitative High-Throughput Screening (AID 1296008); settings: Five cell lines viability, CellTiter-Glo ATP luminescence, 48-72 h; max response: stronger effect = lower value; also: nearly all actives have a fitted effect of over 60% in size; also: potency is read from the fitted curve at half-maximal effect
# In short: (§1)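 Cells exposed to compounds for 48 or 72 hr at 37 degrees Celsius. Viability read as ATP-coupled luminescence with CellTiter-Glo after 10 min at room temperature.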
# [2] = tested on: HEK293; assay: as above; settings: Five cell lines viability, CellTiter-Glo ATP luminescence, 48-72 h; max response: stronger effect = lower value
# In short: as §1
# [3] = tested on: HaCat; assay: as above; settings: Five cell lines viability, CellTiter-Glo ATP luminescence, 48-72 h; max response: stronger effect = lower value
# In short: as §1
# [4] = tested on: KB-3-1; assay: as above; settings: Five cell lines viability, CellTiter-Glo ATP luminescence, 48-72 h; max response: stronger effect = lower value
# In short: as §1
# [5] = tested on: NIH3T3; assay: as above; settings: Five cell lines viability, CellTiter-Glo ATP luminescence, 48-72 h; max response: stronger effect = lower value
# In short: as §1
# [6] = tested on: HACAT; assay: qHTS assay to identify novel small-molecules to repurpose for Merkel cell carcinoma treatment (AID 1296009); settings: MCC and control cell lines, CellTiter-Glo viability, 72 h; at 44.8 µM (top of the series) unless noted; also: nearly all actives have a fitted effect of over 60% in size
# In short: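 CellTiter-Glo luminescence after 72 hr compound exposure at 37 degree celsius gave cell viability. Libraries NPC and MIPE were run as 8- and 11-point dose responses; RLUs normalized to DMSO (negative) and no-cell (cytotoxicity) controls.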
# [7] = tested on: C33A; assay: Primary qHTS to identify gynecologic anti-cancer compounds using libraries of approved drugs and bioactive compounds (AID 1345084); settings: Gynecologic cancer cell panel viability, ATPlite luminescence, 48 h; series mostly up to 57.5 µM; also: nearly all actives have a fitted effect of over 55% in size
# In short: (§2)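 Cell viability after 48 h drug treatment, ATPlite luminescence readout; five doses.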
# [8] = tested on: CAOV3; assay: as above; settings: Gynecologic cancer cell panel viability, ATPlite luminescence, 48 h; series mostly up to 57.5 µM
# In short: as §2
# [9] = tested on: CASKI; assay: as above; settings: Gynecologic cancer cell panel viability, ATPlite luminescence, 48 h; series mostly up to 57.5 µM
# In short: as §2
# [10] = tested on: Es-2; assay: as above; settings: Gynecologic cancer cell panel viability, ATPlite luminescence, 48 h; series mostly up to 57.5 µM
# In short: as §2
# [11] = tested on: HeLa; assay: as above; settings: Gynecologic cancer cell panel viability, ATPlite luminescence, 48 h; series mostly up to 57.5 µM
# In short: as §2
# [12] = tested on: Hek293T; assay: as above; settings: Gynecologic cancer cell panel viability, ATPlite luminescence, 48 h, control line for the selectivity index; series mostly up to 57.5 µM
# In short: as §2
# [13] = tested on: JEG-3; assay: as above; settings: Gynecologic cancer cell panel viability, ATPlite luminescence, 48 h; series mostly up to 57.5 µM
# In short: as §2
Structure (SMILES),outcome [1],max response [2] [%],outcome [3],max response [4] [%],max response [5] [%],outcome [6],Potency [7],Potency [8],outcome [9],Potency [10],Potency [11],Potency [12],Potency [13],max response [1] [%],outcome [5],outcome [4],Potency [2]
COCC1OC(OC(C)(C)C2CCC3(C)C=C(C4CCC5C4(C)CC(O)C4OC(C(C)(C)O)CCC45C)CCC3O2)C(NC(C)=O)C(O)C1O (centres undefined),inactive,2.29,inactive,7.28,1.37,inactive [at 17.4 µM],inactive,inactive,inactive,inactive,inactive,inactive,inactive,,,,
C/C=C/C(=O)OC1/C=C/C(O)C(OC(C)=O)CCC(=O)OC1C (centres undefined),,3.73,inactive,-2.1,,inactive,inactive,inactive,inactive,inactive,inactive,inactive,inactive,-1.17,inactive,,
N#Cc1cc(-c2n[nH]c(-c3ccncc3)n2)ccn1,,-15.1,inactive,-1.34,0.552,inactive,inactive,inactive,inactive,inactive,inactive,inactive,inactive,-0.428,,,
COc1c2cc(c(O[C@@H]3O[C@H](CO)[C@@H](O)[C@H](O)[C@H]3O)c1OC)CCCCC(O)CCc1ccc(O)c-2c1 (some centres undefined),,-2.25,inactive,,1.47,inactive [at 17.4 µM],inactive,inactive,inactive,inactive,inactive,inactive,inactive,0.579,,inactive,
CC1(C)CC[C@]2(C(=O)O)CC[C@]3(C)C(=CCC4[C@@]5(C)C[C@@H](O)[C@H](O)[C@@](C)(CO)C5CC[C@]43C)C2C1 (some centres undefined),inactive,2.88,inactive,-4.17,-3.06,inactive [at 17.4 µM],inactive,inactive,inactive,inactive,inactive,inactive,inactive,,,,
CC1CCCCCCCc2cc(O)cc(O)c2C(=O)O1 (centres undefined),inactive,0.839,inactive,,0.752,inactive,inactive,inactive,inactive,inactive,inactive,inactive,inactive,,,inactive,
CC(=O)OC12CC(C)C(O)C1/C=C(/COC1OC(CO)C(O)C(O)C1O)CCC1C(/C=C(\C)C2=O)C1(C)C (centres undefined),,-3.67,inactive,,,inactive [at 17.4 µM],inactive,inactive,inactive,inactive,inactive,inactive,inactive,-1.86,inactive,inactive,
CCc1cc(CC[C@]2(C3CCCC3)CC(O)=C(Cc3nc4nc(C)cc(C)n4n3)C(=O)O2)cc(CC)n1,inactive,0.838,inactive,-0.912,-7.94,inactive,inactive,inactive,inactive,inactive,inactive,inactive,inactive,,,,
Cc1[nH]c2ccccc2c1CC(=O)N[C@@H](Cc1ccccc1)C(=O)N(C)c1ccccc1,,-12.5,inactive,,-0.277,inactive,inactive,inactive,inactive,inactive,inactive,inactive,inactive,-9.69,,inactive,
C=C(C)[C@H]1CC[C@]2(C(=O)O)CC[C@]3(C)C(CCC4[C@@]5(C)CCC(=O)C(C)(C)C5CC[C@]43C)C12 (some centres undefined),,,inactive,-14.2,-1.29,inactive [at 17.4 µM],inactive,inactive,inactive,inactive,inactive,inactive,inactive,-18.5,,,7.09 µM (active)
Cc1c(C)c(NCC(=O)N(C)C2CCN(Cc3ccc(C(N)=O)cc3)CC2)c(C)c(C)c1N,inactive,-11.3,inactive,-3.8,2.96,inactive,inactive,inactive,inactive,inactive,inactive,inactive,inactive,,,,
C=C(CO)C(=O)O[C@H]1C[C@@]23O[C@@H]2CC/C(=C/[C@H]2OC(=O)C(=C)[C@H]12)CO[C@H]3O,inactive,-24.8,inactive,,2.84,inactive,inactive,inactive,inactive,inactive,inactive,inactive,inactive,,,inactive,
CC1(C)CC[C@]2(C(=O)O)CC[C@]3(C)C(=CCC4[C@@]5(C)CC[C@H](O)C(C)(C)C5CC[C@]43C)C2C1 (some centres undefined),inactive,-9.46,inactive,2.08,-3.2,inactive [at 17.4 µM],inactive,inactive,inactive,inactive,inactive,inactive,inactive,,,,
